Results on six compounds are retold here after PubChem BioAssay (NCI).

This is part of a sample that, as a whole, favours compounds with a hit. Of some 83,000 tested, about 20% had one in any assay.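 In brief: 96-well plates, 48 h treatment, single concentration, percent growth endpoint.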 Activity calls are given as the source filed them. How the source made its calls: active means growth percent below 10; inactive means the rest.

For this experiment, the system named is MDA-MB-468 breast. Briefly: NCI-60 one-dose screen, 48 h (100 = growth as untreated, 0 = no growth, -100 = all killed). The following applies: 10 µM unless noted.
Regarding `CCN(CC)CCCC(C)Nc1c2ccc(Cl)cc2nc2cc(OC)c(OC)cc12` (stereo unspecified), the growth is -44% (active).

In the case of `c1ccc(-c2nn(-c3ccccc3)[n+](-c3cccc4ccccc34)n2)cc1`, the growth was -20.4% (active).

On to `COc1cc(/C=C/C(=O)c2c(C)nc3ccccc3c2/C=C/c2ccc(C)cc2)cc(OC)c1OC`, for which the growth was 18.9% (inactive).

As to `O=C1c2ccccc2OC=C(c2ccccc2)N1CCCCN1CCCCC1`, the growth was -6.27% (active).

Take `Fc1cc2[nH]ncc2c2c3c(c(-c4cn[nH]c4C(F)(F)F)nc12)C1CCC3C1` (stereo unspecified): the growth was 11.5% (inactive).

As to `CC1(C)CCC[C@]23C(=O)O[C@](O)(C(=O)C4=C[C@@](C)(/C=C/CCCc5ccc6ccc7cccc8ccc5c6c78)CC[C@@]42O)[C@@H]13`, the growth is -70% (active).
